# In PubChem BioAssay (NCI):
# About 83,000 compounds went through this panel and 20% of them were active in at least one assay; those are over-represented in the sample as a whole.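 In brief: 96-well plates, 48 h treatment, single concentration, percent growth endpoint.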 A number with no mark means an inactive call. Activity calls are given as the source filed them. How the source made its calls: active means growth percent below 10; inactive means the rest.
# Test system: HL-60(TB) leukemia
# Assay: NCI-60 one-dose screen, 48 h (100 = growth as untreated, 0 = no growth, -100 = all killed)
# Conditions: 10 µM unless noted
row,Structure (SMILES),growth
1,CC(=O)c1ccc(Nc2nc(Cl)nc(Oc3c(Cl)cccc3Cl)n2)cc1,97.8%
2,O=[N+]([O-])c1cc(C(F)(F)F)ccc1Sc1ccc(C(F)(F)F)cc1[N+](=O)[O-],8.05% (active)
3,Cc1ccc(N(CC(=O)Nc2ccc(S(=O)(=O)N3CCC(N4CCCC4)CC3)cc2)S(=O)(=O)c2ccc(Cl)cc2)cc1,-51.5% (active)
4,COc1ccc(-c2nnc(COc3ccc(NC(=O)Nc4cc(C(F)(F)F)cc(C(F)(F)F)c4)cc3F)o2)cc1,-17.2% (active)
5,NCCSSC/C=C\CSSCCN,59.1%
6,C/C(=N\Nc1nc(C)cs1)c1cc2ccccc2o1,83.4%
7,c1ccc2c(c1)CCCc1nnc3nc4ccccc4n3c1-2,34.2%
8,CC(C)C[C@H](NC(=O)[C@H](Cc1cccc2ccccc12)NS(=O)(=O)c1cccc2cccnc12)B(O)O,-17.2% (active)
9,CCN(CC)CCCCCNc1cc(OC(=O)c2ccccc2)cc2cccnc12,79.8%
10,CCOC(=O)[C@@H]1[C@H](c2ccccc2)[C@H]([N+](=O)[O-])[C@H](c2cn(-c3ccccc3)nc2C)N1Cc1ccccc1,77.7%
11,C=C1C(=O)O[C@H]2[C@H]1CC/C(CNC(=O)/C=C/c1ccccc1)=C\CC[C@@]1(C)O[C@@H]21,-31.3% (active)
12,CN(Cc1cnc2nc(N)nc(N)c2n1)c1c(Cl)cc(C(=O)NC(CCC(=O)O)C(=O)O)cc1Cl (stereo unspecified),18.6%
13,CCNC(=O)c1[nH]cc(-c2ccc(OC)cc2)c1-c1cc(OC)c(OC)c(OC)c1,5.15% (active)
14,COc1cc(OC)c2c(=O)c3c(CC=C(C)C)cc(OC)c(O)c3oc2c1,96.7%
15,O=C(NNC(=O)c1ccc([N+](=O)[O-])cc1)c1ccc([N+](=O)[O-])cc1,88.3%
16,CNCCNc1nc2ccccc2c2c(=O)c3cccc(C)c3sc12,-39.8% (active)
17,COc1ccncc1C#Cc1cncc(C(=O)Nc2ccc(CN3CCN(C)CC3)c(C(F)(F)F)c2)c1,8.01% (active)
18,C=C1C(=O)O[C@H]2[C@H]1CC/C(COC(=O)NCCc1ccc(Br)cc1)=C\CC[C@@]1(C)O[C@@H]21,-14% (active)

row,Structure (SMILES),growth
1,Cc1ccc2c(c1)nc(C)n2-c1ncnc2c1CC(C)c1cc(O)ccc1N2C (stereo unspecified),-5.44% (active)
2,Cn1cnc2c(F)c(Nc3ccc(Br)cc3Cl)c(C(=O)NOCCO)cc21,24.5%
3,BrCCCc1n(Cc2ccc3ccccc3c2)c2ccccc2[n+]1Cc1ccc2ccccc2c1,-54.9% (active)
4,Cn1cc(-c2nc(-c3c[nH]c4ncccc34)cs2)c2cccnc21,48.1%
5,O=c1[nH]c(-c2ccc(Cl)cc2)nc2sc3c(c12)CCCC3,90.7%
6,COc1ccc(C2C=C(c3ccc(Cl)cc3)N=C3SC=CN32)c(Br)c1 (stereo unspecified),92.9%
7,Cc1ccc2nc(NC(=O)CSc3nc(Nc4ccc([N+](=O)[O-])cc4)c(C#N)c(-c4ccccc4)n3)sc2c1,95.2%
8,Cc1cc2nc(CC(=O)c3cccc([N+](=O)[O-])c3)c(=O)[nH]c2cc1C,93.5%
9,Cc1ccc2oc(=O)cc(/C(=C3/C=CC=N3)c3ccc[nH]3)c2c1,-13.6% (active)
10,Cc1cccc(C(=O)N(C(C)C)C(C)C)c1,99.1%
11,Cc1cc(N(CCCNc2ccnc3cc(Cl)ccc23)Cc2ccco2)nc(N2CCN(C)CC2)n1,38%
12,COC(=O)c1oc2c(C(=O)/C=C/c3ccc(OC)cc3)c(OCCN3CCOCC3)ccc2c1C,-24.1% (active)
13,COc1cc(/C=C/C(=O)c2cccc(-n3cc(-c4ccccc4)[nH]c3=O)c2)cc(OC)c1OC,-5.55% (active)
14,CC(C)(C)c1cc(-c2nc3ccc(N4CCN(CCO)CC4)cc3[nH]2)cc(C(C)(C)C)c1O,63.5%
15,O=C1c2cccnc2C(=O)c2c1c(C(=O)OCCCN1CCOCC1)c1ccccn21,-3.63% (active)
16,C/C=C(/C)C(=O)O[C@@H]1CC(C)(C)CC2C34OC(=O)[C@@]21CC[C@@]3(C)[C@]1(C)CCC2C(C)(C)C(=O)CC[C@]2(C)C1C[C@@H]4Cl (stereo partly specified),101%
17,COc1cc(-c2nn(-c3ccc(NC(=O)c4cc(Cl)cc(Cl)c4)cc3)cc2-c2ccncc2)ccc1Cl,41%
18,CC1=NCC2NC(=O)NC(C)=C12 (stereo unspecified),109%
